Shown are actives, neighbours in structure and some others; about 22% of the full set was active somewhere.
Pf growth 48h: Primary qHTS for delayed death inhibitors of the malarial parasite plastid, 48 hour incubation; P. falciparum luciferase growth in erythrocytes, 48 h; Potency, µM (highest dose often 28.7 µM), for the others: at the top dose activity change, negative = inhibition, actives largely listed as inhibitors; hit rate 5.9% among 310,000; note: potency is the fitted concentration of half-maximal effect; % is set by controls: 0 for no effect and ±100 for the full control effect
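Luciferase-expressing parasites in RBCs, 2% Hct / 0.1% parasitemia final; RPMI 1640 + 0.5% Albumax; 37 C, 5% CO2, one generation; luminescence read-out, lower signal = inhibition.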
CHX counter: Cycloheximide Counterscreen for Small Molecule Inhibitors of Shiga Toxin | cell reporter, cycloheximide protein synthesis inhibition counterscreen | max response, % | hit rate 12% among 300,000; in the data active = max response mostly above about 13%, no sharp cut-off; inactive = mostly below about 14%; note: read at 38.3 µM for the half of the compounds with a filed dose; 0% is about no effect
LmPK inhibitor: qHTS Assay for Inhibitors of Leishmania Mexicana Pyruvate Kinase (LmPK) | AID 1721, 2009 | hit rate 0.37% among 290,000 | purified LmPK, Kinase-Glo ATP luminescence, 1 h | Potency, µM (doses to about 57.5 µM), for the others: top-dose activity change, negative = inhibition, hits mostly inhibitors; note: potency is the fitted concentration of half-maximal effect; % is set by controls: 0 for no effect and ±100 for the full control effect
Target sequence (Q27686 whole entry, looked up): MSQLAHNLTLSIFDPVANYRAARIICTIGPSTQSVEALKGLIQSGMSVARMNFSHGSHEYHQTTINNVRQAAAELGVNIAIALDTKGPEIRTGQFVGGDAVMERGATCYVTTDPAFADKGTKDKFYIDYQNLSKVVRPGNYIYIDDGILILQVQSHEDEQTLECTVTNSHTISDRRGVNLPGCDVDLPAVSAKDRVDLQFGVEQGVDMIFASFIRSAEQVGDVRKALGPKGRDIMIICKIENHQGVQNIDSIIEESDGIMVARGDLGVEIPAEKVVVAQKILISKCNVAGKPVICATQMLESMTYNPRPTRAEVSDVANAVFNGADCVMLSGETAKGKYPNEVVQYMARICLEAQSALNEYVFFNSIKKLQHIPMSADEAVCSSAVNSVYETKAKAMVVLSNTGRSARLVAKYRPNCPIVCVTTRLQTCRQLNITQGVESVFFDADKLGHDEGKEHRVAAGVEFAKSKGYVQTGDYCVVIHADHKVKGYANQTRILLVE
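Purified LmPK (0.1 nM) with 0.5 mM PEP and 0.1 mM ADP in imidazole buffer pH 7.2 with MgCl2/KCl, 1 h at room temperature. ATP formed was read by luciferase luminescence and normalized to no-enzyme and uninhibited controls.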
Pf growth 96h: Primary qHTS for delayed death inhibitors of the malarial parasite plastid, 96 hour incubation; P. falciparum luciferase reporter growth, 96 h; Potency, µM (top dose mostly 28.7 µM), for the others: top-dose activity change, negative = inhibition, usual class: inhibitors; hit rate 6.9% among 320,000; AID 504834, 2011; note: potency is the fitted concentration of half-maximal effect; % is set by controls: 0 for no effect and ±100 for the full control effect
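96 h incubation, 37 C, 5% CO2, of luciferase-reporter P. falciparum-infected RBCs (2% hematocrit, 0.05% parasitemia final) with test compounds; endpoint luminescence.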
Shiga toxin inh: A qHTS for Small Molecule Inhibitors of Shiga Toxin | Vero cells, Shiga toxin protein synthesis inhibition reporter | inhibition, % at 38.7 µM | hit rate 9.2% among 290,000 | AID 2315, 2010; in the data active = inhibition mostly above about 28%, no sharp cut-off; inactive = mostly below about 43%; note: 0% is about no effect
* marks the source's active call; other numbers are inactive results; u = inconclusive; x = no result given; + = active, no number; [ ] = another dose, or the depositor's remark. Unless noted, calls come from the whole dose curve; as a rule, active = well fitted inhibition curve with a large enough effect; inconclusive = small, poorly fitted or top-dose-only effect, or another doubt; inactive = no such curve, though single readings can be large or run the other way.

SMILES	Pf growth 48h	CHX counter	LmPK inhibitor	Pf growth 96h	Shiga toxin inh
Cc1ccc(C)c(NS(=O)(=O)c2ccc3c(c2)Cc2cc(S(=O)(=O)Nc4cc(C)ccc4C)ccc2-3)c1	u	-2	1%	0%	-14
CCN(CC)CCCNC(=O)C1CCN(C(=O)c2oc3cc4sc(N(C)C)nc4cc3c2C)CC1	-17%	19*	-1%	12µM*	24
CC(C)C(=O)Nc1cccc2nsnc12	u	-2	-2%	x	-6
COc1ccc(/C=N/N=C/c2ccc(OC)cc2)cc1	u	25*	0%	u	46
Cc1cc(C(=O)N/N=C/c2cn[nH]c2-c2ccccc2)cs1	-8%	9	4%	u	15
Cc1ccc(-n2c(SCC(=O)N(C)C3CCS(=O)(=O)C3)nc3ccccc3c2=O)cc1 (centres undefined)	-5%	8	-4%	u	-11
COc1ccc(CNC(=O)COc2cc3c(c4oc(=O)cc(C)c24)CCC(C)(C)O3)cc1	u	-3	8%	8.3µM*	-11
COC(=O)C1=C(C)N(Cc2ccccc2)C(=O)N[C@H]1c1ccccc1	0%	-4	3%	u	-13
COc1ccc(Cl)cc1S(=O)(=O)NCc1ccncc1	-4%	4	8%	5%	-12
Cc1ccc(NC(=O)c2ccco2)c(NC(=O)c2cccs2)c1	4%	9	0%	x	-5
COC(=O)c1c(-c2ccc(F)cc2)csc1NC(=O)C1CCCO1 (centres undefined)	17%	26*	6%	-23%	68
Cc1c(Cl)cccc1Nc1ncccc1C(=O)OCC(O)CO (centres undefined)	15%	-4	2%	47%	15
CCC(=O)N1CCc2cc(OC)c(OC)cc2C1COc1ccc(C(=O)OC)cc1 (centres undefined)	10µM*	-1	-2%	u	-9
O=C(COc1ccc(Br)cc1)Nc1ccccc1N1CCCC1	-29%[5.75 µM]	-5	6%	u	3
CN(c1cccc(NC(=O)COc2ccc(Cl)cc2Cl)c1)S(C)(=O)=O	152%	19*	2%	108%	54*
COc1ccc(C(=O)c2c3ccc(C(F)(F)F)cc3[n+]([O-])n2CCCN)cc1	12µM*	x	x	u	x
COc1ccc(/C=C/C(=O)NC(=S)NNC(=O)c2cc(OC)c(OC)c(OC)c2)cc1	15µM*	8	1%	u	-4
COc1cc(/C(O)=C(\C#N)c2nc3ccccc3[nH]2)cc(OC)c1OC	u	1	0%	15µM*	8
COC(=O)c1ccccc1NC(=O)C1CC(=O)N(c2ccc(C)c(C)c2)C1 (centres undefined)	x	3	-3%	4.1µM*	-8
COc1ccc2oc(C(=O)OCC(=O)NC(C)c3ccccc3)c(C)c2c1 (centres undefined)	9%	8	-3%	u	12
CN(C)CCNc1oc(COc2cccc(Cl)c2)nc1C#N	-1%	-2	1%	-8%	7
CSc1ccccc1N=Cc1nc(-c2ccccc2)oc1O	6%	37*	-3%	-18%	94*
O=C(Nc1ccc(Cl)cc1)C1=Cc2cc(Cl)ccc2OC1	-3%	1	1%	x	-12
COc1cccc(NC(=O)CCN2C(=O)c3ccccc3S2(=O)=O)c1	0%	14*	-6%	x	33
Cn1c(SCC(=O)NC2CCCCC2)nnc1-c1ccccn1	13%	5	-15%	7%	-33
SMILES	Pf growth 48h	CHX counter	LmPK inhibitor	Pf growth 96h	Shiga toxin inh
COC(=O)c1cc(C(=O)OCC(=O)c2ccc[nH]2)cc([N+](=O)[O-])c1	10%	x	x	-1%	x
COc1ccc(-c2nc3ccc([N+](=O)[O-])cc3o2)cc1	115%	39*	-7%	36%	+
COc1ccccc1OCC(=O)NNC(=O)Nc1ccc(Cl)cc1	-5%	-2	4%	-28%[5.75 µM]	12
O=C(Nc1ccc(C#Cc2ccccc2)cc1)C1CC1	-51%	44*	0%	0%	51*
O=C(CSCc1c(Cl)cccc1Cl)N1CCOCC1	-3%	2	1%	3%	-4
C#CCOCCOCCOCCNc1nc(N2CCN(C(=O)Cn3cc(CC(C)O)nn3)CC2)nc(N2CCN(C(=O)[C@H](CCCCN)n3cc(CCC(=O)O)nn3)CC2)n1 (some centres undefined)	21%	-3	-4%	-1%	-14
Cc1ccsc1/C=N/NC(=O)c1c[nH]c2ccccc12	49%	60*	0%	183%	106*
Cc1ccc(-n2c(C)cc(C(=O)CSc3nnnn3C)c2C)cc1	u	53*	-22%	u	66*
O=[N+]([O-])c1cc([As](=O)(O)O)ccc1O	2.6µM*	x	x	1.7µM*	x
COc1ccccc1N(C)S(=O)(=O)c1ccc(C)c(C(=O)NCc2ccccn2)c1	10µM*	x	x	u	x
O=c1[nH]c(SCC2CCCCO2)nc2ccccc12 (centres undefined)	10%	24*	2%	5%	81*
Cn1c(COc2ccc(F)cc2)nnc1SCC(=O)NC1CC1	8%	-3	2%	u	-20
COc1cccc(CNC(=O)COc2cc3c(c4oc(=O)cc(C)c24)CCC(C)(C)O3)c1	9.3µM*	-2	0%	13µM*	-1
O=C(NCCC(=O)N1CCCCC1)c1ccc(Br)cc1	76%	56*	2%	75%	88*
COc1ccc(-c2ccc(S(=O)(=O)NCC3CCCO3)cc2)cc1 (centres undefined)	13%	7	2%	u	-60
Cc1noc(NS(=O)(=O)c2ccc(N/C=C\C(=O)c3ccncc3)cc2)c1C	x	-3	0%	u	-5
COc1ccccc1OCC(=O)NCC1CCCN(Cc2cnn(C(C)C)c2)C1 (centres undefined)	15%	8	-9%	-1%	-31
Cc1cc2c(c(=O)o1)C1(C(=O)N(CC(=O)O)c3ccccc31)C(C#N)=C(N)O2 (centres undefined)	27%	-1	8%	u	-3
Cc1cccc(C(=O)Nc2cccc(C(=O)N3CCOCC3)c2)c1	x	19	-2%	138%	9
O=C(/C=C/c1ccc(-c2ccccc2)cc1)NCc1cccnc1	29%	28*	1%	u	x
CCc1ccc(CN2CCC(Oc3ccc(C(=O)N4CCCCC4)cc3)CC2)cc1	-29%	1	-2%	u	-3
CCOc1ccc(-c2nnc(N)o2)cc1	37%	7	-3%	x	44
O=C(Cc1ccc(Cl)cc1)N/N=C/c1cccs1	0%	-4	5%	u	6
CCCCOC(=O)c1ccc(NC(=O)c2ccoc2C)cc1	-51%	29*	-13%	-3%	70*

Source: PubChem BioAssay
